# Laboratory results from PubChem BioAssay (NCI).
# Compounds without any hit were thinned out: in the full panel of roughly 83,000, 20% have a hit.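 Negative percent growth values reflect cell death: -40 means 40% of the cells present at the start died, and -100 means all died.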 Unmarked numbers belong to inactive results. Activity calls are given as the source filed them.
# System: SK-MEL-28 melanoma
# Test: NCI-60 one-dose screen, 48 h (100 = growth as untreated, 0 = no growth, -100 = all killed)
# Details: 10 µM unless noted
# Experimental: Growth inhibition of the SK-MEL-28 human tumor cell line is measured as a screen for anti-cancer activity. Cells are grown in 96 well plates and exposed to the test compound for 48 hours. Compounds are tested at a single concentration, which is 10^-5 M for most compounds. The reported endpoint is percent growth (GI% or GIPRCNT), where numbers from 0 - 100% represent growth inhibition, and numbers from -100% - 0 represent cell death. For example, a value of 40 represents 60% growth inhibition. A value of 0 means no net growth occurred over the course of the experiment. A value of -40 indicates 40% of cells at the beginning of the experiment died by the end of the experiment. A value of -100 means all cells are dead at the end of the experiment.
# NCI-60 Human Tumor Cell Lines Screen was performed using the standard one-dose NCI protocol, which is described in more detail at https://dtp.cancer.gov/discovery_development/nci-60/default.htm.
# Compounds with GIPRCNT values below 10 were considered active. Activity score was based on GIPRCNT using the following formula: […]
# Score is 0 for GIPRCNT values of 100 or above, 50 for GIPRCNT values of 0, and 100 for GIPRCNT values of -100.
row,Structure (SMILES),growth
1,CCN(CC)CCCNc1cc(OC)cc2cccnc12,126%
2,O=c1c(Cc2ccc(F)cc2)cc(-c2ccccc2)nn1C/C(=N/O)c1ccccc1,62%
3,O=C1c2ccccc2C(=O)c2cc(Cn3c[n+](Cc4ccc5ccccc5c4)c4ccccc43)ccc21,45.4%
4,CN1CCN(Cc2ccc(NC(=O)c3cncc(C#Cc4cnc(N)c5ncccc45)c3)cc2Cl)CC1,45.1%
5,Nc1n[nH]c2cccc(C#Cc3cccc(C(=O)Nc4ccc(Cl)c(C(F)(F)F)c4)c3)c12,24.7%
6,COc1ccc(C(=O)/C=C/c2ccc(Cl)cc2)cc1S(N)(=O)=O,97.8%
7,C#Cc1c(I)n(C2OC(CO[Si](C)(C)C(C)(C)C)C3OC(C)(C)OC32)c(=O)[nH]c1=O (stereo not given),-56.7% (active)
8,C[C@@H]1N=C(c2ccc(Cl)cc2Cl)Nc2nc3ccccn3c2C1=O,60.7%
9,CN1C(=O)N(C)C2C1NN=c1s/c(=C\c3ccccc3F)c(=O)n12 (stereo not given),47.1%
10,Oc1cccc(-c2nc(-c3n[nH]c(=S)n3-c3ccccc3)cc3c2[nH]c2ccccc23)c1,31.4%
11,CCOC(=O)c1ccc2c(c1)[n+](=O)c(C(C)=O)c(C(F)(F)F)n2[O-],27.9%
12,CCOc1ccc(N2C(=O)CCSC2=S)cc1,108%
13,CNC(=O)c1cc(Oc2ccc3nc(NC(=O)NC(C)C)sc3c2)ccn1,85.8%
14,CC(C)=CC(=O)C1C(=O)c2ccccc2C1=O,108%
15,COc1cc(NC(=O)c2cncnc2Nc2ccc3c(ccn3Cc3cccc(F)c3)c2)cc(OC)c1,59.6%
16,Clc1ccc(C2=Nn3c(nnc3-c3cc(Cl)cc(Cl)c3Cl)SC2)cc1,62.1%
17,COc1ccc(CNc2c3ccccc3nc3ccccc23)cc1OC,35.2%
18,Cc1ccc(-c2nn(CC(=O)N3CCOCC3)c(N)c2C#N)cc1,102%
19,COc1cc(/C=C/c2cc(/C=C/c3ccc(O)c(OC)c3)n(C(=O)Nc3ccc(C)cc3C)n2)ccc1O,5.57% (active)
20,COc1ccc(C(=O)/C=C/Nc2cc(-c3ccccc3)nn2-c2ccccc2)cc1,99.5%

row,Structure (SMILES),growth
1,O=[N+]([O-])c1ccc(Oc2cccc3c(Oc4ccc([N+](=O)[O-])cc4[N+](=O)[O-])cccc23)c([N+](=O)[O-])c1,110%
2,Cc1ccc(S(=O)(=O)c2nc(-c3ccccc3)oc2S(C)=O)cc1 (stereo not given),-63.2% (active)
3,O=C(CSc1nnc(-c2cc(-c3ccc(Cl)cc3)nc3ccccc23)n1-c1ccccc1)Nc1ccc(Cl)cc1,103%
4,CCNc1nc(-c2ccc(Cl)c(OC)c2)c(-c2ccnc(NCCNS(=O)(=O)c3ccc(Cl)cc3)n2)s1,32.3%
5,Cc1ccc(Nc2cc(N)nc(N)n2)cc1,105%
6,Cc1ccc(C2=Nc3c(N)nc(N)nc3NC(c3cccc(Nc4ccnc5cc(C(F)(F)F)ccc45)c3)C2)cc1 (stereo not given),66.8%
7,COc1cc(CNC(=O)CCCC/C=C/C(C)C)ccc1OCc1cn(-c2cccc([N+](=O)[O-])c2)nn1,106%
8,O=C(O)COc1ccc(F)cc1,116%
9,CCOC(=O)/C(=C\c1ccccc1Cl)P(=O)(OCC)OCC,65.2%
10,c1ccc2[nH]c(-c3ccc(-c4nccc5c4[nH]c4ccccc45)cc3)nc2c1,61.3%
11,Cc1ccc2c(c1)CC(O)CC1C(=O)N(CCO)CC(=O)N21 (stereo not given),102%
12,COc1ccc(C(c2cc(OC)c(OC)c(OC)c2)n2cncn2)cc1O (stereo not given),57%
13,CCN(CC)CCCNC(=O)c1c2c(n3ccccc13)C(=O)c1ncccc1C2=O,22.8%
14,CC(C)(C)n1cc(-c2ccnc(NCCNS(=O)(=O)c3ccc(C(F)(F)F)cc3)c2)c(-c2ccccc2)n1,100%
15,O=C(Nc1ncc(Cc2ccc(Cl)cc2)s1)c1ccc2c(c1)OCCO2,76.2%
16,C#CCOc1cc(/C=N/Nc2nc(-c3ccc(OC)cc3)cs2)ccc1O,97.8%
17,COC(=O)c1cc(-c2ccc(OC)c(OC)c2)[nH]c1N/N=C/c1c(Cl)cccc1Cl,56.4%
18,c1ccc(-c2cn3nc(-c4c[nH]c5ccccc45)sc3n2)cc1,86.8%
19,COCCn1cc(-c2nc(-c3cc4cccnc4n3C)cs2)c2cc(OC)ccc21,88.3%
20,Cc1c(N2CCCCC2)[nH]c2ccccc12,133%
